The record followed here is the supplement of paper PMC9262897, “Low-cost anti-mycobacterial drug discovery using engineered E. coli” (Nature Communications, 2022).

Counter-ions that a name gives are not always drawn. ± gives the standard deviation of the averaged measurements.

Holding throughout (test): growth (OD600 after 10 h); higher = more growth (less inhibition)
Assay [1] has as its system E. coli TESEC Alr+ wild-type control. Conditions: compound 0.1 mM; raw OD600 reference: median of DMSO wells 0.241, cell-free background 0.041. The protocol: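 TESEC Mtb Alr E. coli, or the Alr+ wild-type control, in 384-well plates with Prestwick library compounds at 0.1 mM and 1% DMSO, across arabinose induction levels of 1E3 to 1E7 nM. Growth is read as OD600 after 10 h at 37 °C in triplicate biological replicates.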

The test system of a further assay is E. coli TESEC Mtb Asd. To be noted: compound 0.1 mM. As for the experimental part:
(§1)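 TESEC E. coli strains in which the native enzyme is deleted and replaced by arabinose-inducible Mtb Asd, DapB, CysH or TrpD, each grown in its selective medium. Strains were screened against the Prestwick library at 0.1 mM and 1% DMSO in 384-well format at low and high arabinose induction. Growth is read as OD600 after 10 h in triplicate.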

The test system of a further assay is E. coli TESEC Mtb DapB. To be noted: compound 0.1 mM. As for the experimental part: as §1
The subject of assay [2] is E. coli TESEC Alr+ wild-type control. To be noted: compound 0.1 mM; raw OD600 reference: median of DMSO wells 0.49, cell-free background 0.052. The protocol: (§2)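 TESEC Mtb Alr E. coli (ΔaraC ΔtolC ΔentC Δalr ΔdadX, arabinose-inducible Mtb Alr) or the Alr+ wild-type control strain, grown in defined M9-fructose medium without D-alanine in 96-well plates with Prestwick library compounds at 0.1 mM and 1% DMSO. Low Alr induction is 0.1 µM arabinose and high induction is 10 mM arabinose.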

The test system of another assay is E. coli TESEC Mtb Alr. To be noted: compound 0.1 mM. As for the experimental part:
as §2

Setting [3] is: arabinose induction (level): High, raw OD600 reference: median of DMSO wells 0.331, cell-free background 0.041.
The mark [4] stands for this setting: arabinose induction (level): Low, raw OD600 reference: median of DMSO wells 0.417, cell-free background 0.041.
[5] abbreviates: arabinose induction (level): High, raw OD600 reference: median of DMSO wells […], cell-free background 0.041.
Setting [6] is: arabinose induction (level): Low, raw OD600 reference: median of DMSO wells 0.227, cell-free background 0.041.
Where [7] appears, read: arabinose 100 nM, raw OD600 reference: median of DMSO wells 0.413, cell-free background 0.052.
Where [8] appears, read: arabinose 10000000 nM, raw OD600 reference: median of DMSO wells […], cell-free background 0.052.

`CCCCOc1ccc(OCCCN2CCOCC2)cc1` [Pramoxine hydrochloride]: the growth in assay [1] is 0.199 ± 0.0084; in the assay with E. coli TESEC Mtb Asd (setting [3]), 0.362 ± 0.03; in the assay on E. coli TESEC Mtb Asd (setting [4]), 0.403 ± 0.022; with E. coli TESEC Mtb DapB (setting [5]), 0.183 ± 0.014; in the assay on E. coli TESEC Mtb DapB (setting [6]), 0.226 ± 0.0093; in assay [2] it was 0.425 ± 0.028. In addition, the growth stood at 0.408 ± 0.0076 with E. coli TESEC Mtb Alr (setting [7]) and 0.332 ± 0.011 with E. coli TESEC Mtb Alr (setting [8]).
`CN1C(C(=O)Nc2ccccn2)=C(O)c2ccccc2S1(=O)=O` [Piroxicam]: the growth in assay [1] stood at 0.195 ± 0.0024; in the assay on E. coli TESEC Mtb Asd (setting [3]), 0.321 ± 0.013; with E. coli TESEC Mtb Asd (setting [4]), 0.282 ± 0.042; in the assay with E. coli TESEC Mtb DapB (setting [5]), 0.181 ± 0.015; with E. coli TESEC Mtb DapB (setting [6]) it was 0.227 ± 0.068; in assay [2] it was 0.4032 ± 0.0031. Further, the growth in the assay on E. coli TESEC Mtb Alr (setting [7]) amounted to 0.362 ± 0.1; in the assay with E. coli TESEC Mtb Alr (setting [8]), 0.259 ± 0.016.
With `CN[C@@H]1[C@H](O[C@H]2[C@H](O[C@H]3[C@H](O)[C@@H](O)[C@H](N=C(N)N)[C@@H](O)[C@@H]3N=C(N)N)O[C@@H](C)[C@]2(O)C=O)O[C@@H](CO)[C@H](O)[C@H]1O` [Streptomycin sulfate], the growth worked out at 0.04117 ± 5.8e-05 in assay [1]; 0.0611 ± 0.0021 with E. coli TESEC Mtb Asd (setting [3]); 0.0528 ± 0.00084 in the assay on E. coli TESEC Mtb Asd (setting [4]); 0.108 ± 0.048 with E. coli TESEC Mtb DapB (setting [5]); 0.0695 ± 0.0084 with E. coli TESEC Mtb DapB (setting [6]); 0.0543 ± 0.00036 in assay [2]. The growth with E. coli TESEC Mtb Alr (setting [7]) was 0.0665 ± 0.0098; in the assay with E. coli TESEC Mtb Alr (setting [8]) it was 0.05093 ± 0.00012.
Consider `CC(C[N+](C)(C)C)OC(N)=O` (stereo unspecified) [Bethanechol chloride], for which the growth was determined as 0.24 ± 0.0039 in assay [1]; 0.373 ± 0.07 in the assay with E. coli TESEC Mtb Asd (setting [3]); 0.381 ± 0.028 with E. coli TESEC Mtb Asd (setting [4]); 0.2 ± 0.024 with E. coli TESEC Mtb DapB (setting [5]); 0.242 ± 0.025 with E. coli TESEC Mtb DapB (setting [6]); 0.603 ± 0.0074 in assay [2]. The growth in the assay on E. coli TESEC Mtb Alr (setting [7]) was found to be 0.438 ± 0.0061; with E. coli TESEC Mtb Alr (setting [8]) it was 0.349 ± 0.006.
As for `O=C(O[C@@H]1C[C@@H]2C[C@H]3C[C@H](C1)N2CC3=O)c1c[nH]c2ccccc12` [Dolasetron mesilate], the growth in assay [1] was determined as 0.204 ± 0.0058; with E. coli TESEC Mtb Asd (setting [3]) it was 0.226 ± 0.044; in the assay with E. coli TESEC Mtb Asd (setting [4]), 0.482 ± 0.053; with E. coli TESEC Mtb DapB (setting [5]), 0.192 ± 0.019; in the assay on E. coli TESEC Mtb DapB (setting [6]) it was 0.217 ± 0.016; in assay [2], 0.473 ± 0.027. The values for the growth in the assay on E. coli TESEC Mtb Alr (setting [7]) and in the assay with E. coli TESEC Mtb Alr (setting [8]) were 0.405 ± 0.016 and 0.23 ± 0.036, respectively.
Regarding `CCCc1nc2c(C)cc(-c3nc4ccccc4n3C)cc2n1Cc1ccc(-c2ccccc2C(=O)O)cc1` [Telmisartan], the growth in assay [1] was determined as 0.208 ± 0.0078; in the assay with E. coli TESEC Mtb Asd (setting [3]), 0.2439 ± 0.00056; in the assay on E. coli TESEC Mtb Asd (setting [4]), 0.41 ± 0.024; with E. coli TESEC Mtb DapB (setting [5]) it was 0.273 ± 0.0084; in the assay with E. coli TESEC Mtb DapB (setting [6]), 0.307 ± 0.039; in assay [2] it was 0.505 ± 0.043. Moreover, the growth in the assay on E. coli TESEC Mtb Alr (setting [7]) amounted to 0.283 ± 0.052; with E. coli TESEC Mtb Alr (setting [8]), 0.337 ± 0.018.
In the case of `C[C@@H]1CN(c2c(F)c(N)c3c(=O)c(C(=O)O)cn(C4CC4)c3c2F)C[C@H](C)N1` [Sparfloxacin], the growth turned out to be 0.0414 ± 0.0019 in assay [1]; 0.04863 ± 0.0004 in the assay on E. coli TESEC Mtb Asd (setting [3]); 0.0462 ± 0.0031 with E. coli TESEC Mtb Asd (setting [4]); 0.0488 ± 0.00061 in the assay with E. coli TESEC Mtb DapB (setting [5]); 0.04823 ± 0.00038 in the assay on E. coli TESEC Mtb DapB (setting [6]); 0.0553 ± 0.0029 in assay [2]. Moreover, the values for the growth with E. coli TESEC Mtb Alr (setting [7]) and in the assay on E. coli TESEC Mtb Alr (setting [8]) were 0.0536 ± 0.0018 and 0.051 ± 0.00046, respectively.
